Experimental findings from PubChem BioAssay (EPA / NIEHS) are described below.

Activity calls are given as the source filed them. Rule for the calls: active = hit-call score of the fitted dose curve at least 0.9, where 1 is the maximum; inactive = score below 0.9.

This assay is described as follows: ATG_PBREM_CIS: Attagene CIS-FACTORIAL HepG2 Assay for human Phenobarbital-responsive Enhancer Module (PBREM) (AID 2282955). To be noted: HepG2 PBREM cis-reporter, Attagene multiplexed transcription; actives raise or lower the signal. The protocol:
ATG_CIS is a cell-based, multiplexed-readout assay that uses HepG2, a human liver cell line, with measurements taken at 24 hours after chemical dosing in a 24-well plate.ATG_PBREM_CIS is one of 52 assay component(s) measured or calculated from the ATG_CIS assay. It is designed to make measurements of mRNA induction, a form of inducible reporter, as detected with fluorescence intensity signals by Reverse transcription polymerase chain reaction (RT-PCR) and Capillary electrophoresis technology.Data from the assay component ATG_PBREM_CIS was analyzed into 1 assay endpoint. This assay endpoint, ATG_PBREM_CIS, was analyzed with bidirectional fitting relative to DMSO as the negative control and baseline of activity. Using a type of inducible reporter, measures of mRNA for gain or loss-of-signal activity can be used to understand the reporter gene at the transcription factor-level as they relate to the gene NR1I3. Furthermore, this assay endpoint can be referred to as a primary readout, because this assay has produced multiple assay endpoints where this one serves a reporter gene function. To generalize the intended target to other relatable targets, this assay endpoint is annotated to the nuclear receptor intended target family, where the subfamily is non-steroidal.
Human liver HepG2 cells are transiently transfected with multiple reporter transcription units (MRTUs) in 6-well plates using FuGene 6 reagent (Roche; 3 ml FuGene/1 mg DNA). The MRTU constructs are regulated by a cis-regulating element (promoter). […] A major difference between the CIS and TRANS system is that in CIS activities of endogenous TFs are measured, whereas the TRANS assay evaluates changes in activities of exogenous, chimeric NR-Gal4 proteins. […] At the end of 24 hour incubation, total RNA was isolated using TriZol reagent (Invitrogen). The isolated RNA is then reverse-transcribed using oligo(dT) primer and Mo-MLV reverse transcriptase (Invitrogen) with DNAse I (Ambion) treatment for 30 min. The one-tenth of the produced cDNA was amplified by PCR using Taq DNA polymerase (Invitrogen) and two reporter sequence-specific primers. The PCR products were fluorescently labeled by primer extension with 6-arboxyfluorescein (6-FAM) 5'-labeled reporter sequence-specific primer (2 min at 95 C, 20 s at 68 C and 10 min at 72 C) and these products were digested with 5U of HpaI (New England Biolabs) for 2h at 37 C. The fragments were purified using Qiaquick PCR columns (Qiagen), analyzed on an ABI 3130xL genetic analyzer (Applied Biosystems) with peak positions identified by using a set of X-rhodamine (ROX)-labeled MapMarker1000 molecular weight standards (BioVentures). The raw capillary electrophoresis data was processed using Attagraph software (Attagene).
As to `CC(CC(C)(C)C)CC(C)(C)CC(C)(C)C` (stereo not given), the result was inactive.

Consider `Fc1c(F)c(F)c(Br)c(F)c1F`, for which the result was inactive.

As for `CC(C)(C)C(=O)c1ccccc1`, the outcome was inactive.

For the compound `CO[Si](CCCn1c(=O)n(CCC[Si](OC)(OC)OC)c(=O)n(CCC[Si](OC)(OC)OC)c1=O)(OC)OC`, the result was inactive.

`CCc1c(C)cc(N)c(CC)c1N`: the result was inactive.

For `O=c1oc(=O)c2cc3c(=O)oc(=O)c3cc12`, the result was inactive.

Consider `NC(=O)c1ccccc1Cl`, for which the result was inactive.

With `COCCCOc1ccnc(CS(=O)c2nc3ccccc3[nH]2)c1C` (stereo not given), the outcome was inactive.

For `CC(=O)Nc1ccc(C)cc1C`, the result was inactive.

In the case of `CC(C)CCCCCCCOC(=O)c1ccc(C(=O)OCCCCCCCC(C)C)c(C(=O)OCCCCCCCC(C)C)c1`, the outcome was inactive.

In the case of `Cc1ccc(Nc2ccc(O)c3c2C(=O)c2ccccc2C3=O)cc1`, the result was inactive.

`O=C(Cl)c1cccc(C(=O)Cl)c1`: the result was inactive.

As for `CCN(CC)c1ccc2c(-c3ccccc3C(=O)O)c3ccc(=[N+](CC)CC)cc-3oc2c1`, the result was inactive.

Take `O=C(O)c1cccc(C(F)(F)F)c1`: the outcome was inactive.

For the compound `Nc1ccc(S(N)(=O)=O)cc1`, the result was inactive.

For `O=C[C@@H](O)[C@H](O)[C@H](O)CO`, the outcome was inactive.

On to `Cc1ccc(C(=O)O)o1`, for which the result was inactive.

Take `CC1(C)OC[C@@H]2O[C@@]3(C(=O)O)OC(C)(C)O[C@H]3[C@@H]2O1`: the result was inactive.

With `O=C1OC2(c3cc(Br)c(O)c(Br)c3Oc3c2cc(Br)c(O)c3Br)c2c(Cl)c(Cl)c(Cl)c(Cl)c21`, the result was inactive.

On to `CC(C)(CO)[N+](=O)[O-]`, for which the outcome was inactive.

On to `Nc1cc(Cl)c(O)c(Cl)c1`, for which the AC50 was 84.9 µM (active).

On to `CN1Cc2c(N)cccc2C(c2ccccc2)C1` (stereo not given), for which the result was inactive.

For the compound `CCOC(=S)SSC(=S)OCC`, the result was inactive.

Take `CCOC(=O)c1ccccc1OC`: the result was inactive.

For `O=C(Nc1ccccc1)c1cc([N+](=O)[O-])ccc1Cl`, the result was inactive.

As for `CC(=O)OCc1ccc2c(c1)OCO2`, the outcome was inactive.

For the compound `CC(C)=CCCC(C)=CCCC(C)=CCO`, the result was inactive.

On to `O=[N+]([O-])c1ccc(C=Cc2ccc([N+](=O)[O-])cc2S(=O)(=O)O)c(S(=O)(=O)O)c1`, for which the outcome was inactive.

Consider `CC(C)C1CCC(O)CC1` (stereo not given), for which the result was inactive.

In the case of `C#C[C@]1(O)CC[C@H]2[C@@H]3CCC4=Cc5oncc5C[C@]4(C)[C@H]3CC[C@@]21C`, the AC50 was 5.83 µM (active).

With `CC(=O)OCCOC(C)=O`, the outcome was inactive.

Take `CC[Si](OC(C)=O)(OC(C)=O)OC(C)=O`: the AC50 is 18.7 µM (active).

Take `O=S(=O)(O)c1ccc(O)c2ncccc12`: the result was inactive.

`CCCCCCCCCCCCN`: the outcome was inactive.

`COc1c(Cl)c(Cl)c(Cl)c(Cl)c1Cl`: the outcome was inactive.

Regarding `CCCC(=O)C(C)=O`, the result was inactive.

Regarding `Clc1cccc(Cl)n1`, the outcome was inactive.

`C=O`: the result was inactive.

As to `COc1ccc(NC(=O)CC(C)=O)cc1`, the result was inactive.

In the case of `CC(C)(N)CO`, the outcome was inactive.

As a reminder, the AC50 is the midpoint of the concentration-response curve, whichever way the signal moves.
